Experimental data taken from publication PMC11006913.

Assays:
Assay in all cases: PBM; 200 nM protein, PBS
Conditions in all cases: dsDNA, one strand shown
[1] = target: VAX1 (Homo sapiens, UniProt Q5SQQ9 86-172)
[2] = target: VAX1 (Homo sapiens, UniProt Q5SQQ9 86-172, T142I)
[3] = target: VAX1 (Homo sapiens, UniProt Q5SQQ9 86-172, K157R)
[4] = target: HESX1 (Homo sapiens, UniProt Q9UBX0 95-180, F115L)
[5] = target: T1, NKX2-6 (Homo sapiens, UniProt A6NCS4 118-204, F151L)
T1 sequence: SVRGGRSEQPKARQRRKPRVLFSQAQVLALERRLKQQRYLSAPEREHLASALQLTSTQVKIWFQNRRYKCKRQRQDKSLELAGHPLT

[6] = target: NKX3-2 (Homo sapiens, UniProt P78367 192-278, P234S)
Chain of NKX3-2 (Homo sapiens, UniProt P78367 192-278, P234S) (P78367 192-278 P234S): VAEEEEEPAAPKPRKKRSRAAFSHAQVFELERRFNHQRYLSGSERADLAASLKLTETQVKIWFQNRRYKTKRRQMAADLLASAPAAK

[7] = target: NKX3-2 (Homo sapiens, UniProt P78367 192-278)
Chain of NKX3-2 (Homo sapiens, UniProt P78367 192-278) (P78367 192-278): as the sequence (P78367 192-278 P234S) above, with S43P counted along it

[8] = target: HOXC9 (Homo sapiens, UniProt P31274 178-260, R222W)
Chain of HOXC9 (P31274 178-260 R222W): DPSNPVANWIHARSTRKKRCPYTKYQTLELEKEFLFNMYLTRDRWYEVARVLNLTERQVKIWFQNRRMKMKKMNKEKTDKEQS

[9] = target: HOXD13 (Homo sapiens, UniProt P35453 263-343, T313A)
Chain of HOXD13 (P35453 263-343 T313A): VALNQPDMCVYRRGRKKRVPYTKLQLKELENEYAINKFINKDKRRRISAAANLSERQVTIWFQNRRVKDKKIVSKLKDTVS

[10] = target: MSX2 (Homo sapiens, UniProt P35548 130-214, F161Y)
Chain of MSX2 (P35548 130-214 F161Y): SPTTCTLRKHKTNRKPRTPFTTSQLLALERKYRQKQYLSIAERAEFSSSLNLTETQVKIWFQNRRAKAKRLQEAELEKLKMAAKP

[11] = target: T2, PAX4 (Homo sapiens, UniProt O43316 9-242, R227W)
T2 sequence: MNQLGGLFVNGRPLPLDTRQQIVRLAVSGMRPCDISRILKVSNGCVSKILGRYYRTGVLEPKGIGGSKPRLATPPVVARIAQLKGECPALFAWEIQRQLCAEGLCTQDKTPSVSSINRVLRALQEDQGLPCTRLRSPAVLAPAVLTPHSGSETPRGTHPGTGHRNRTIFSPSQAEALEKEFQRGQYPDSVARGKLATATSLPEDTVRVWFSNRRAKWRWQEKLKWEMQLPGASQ

Chain of VAX1 (Homo sapiens, UniProt Q5SQQ9 86-172, K157R) (Q5SQQ9 86-172 K157R): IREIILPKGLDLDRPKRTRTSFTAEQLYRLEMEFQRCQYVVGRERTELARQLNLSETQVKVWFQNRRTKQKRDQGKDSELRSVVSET
Chain of VAX1 (Homo sapiens, UniProt Q5SQQ9 86-172, T142I) (Q5SQQ9 86-172 T142I): as the sequence (Q5SQQ9 86-172 K157R) above, with T57I, R72K counted along it
Chain of VAX1 (Homo sapiens, UniProt Q5SQQ9 86-172) (Q5SQQ9 86-172): as the sequence (Q5SQQ9 86-172 K157R) above, with R72K counted along it
Chain of HESX1 (Q9UBX0 95-180 F115L): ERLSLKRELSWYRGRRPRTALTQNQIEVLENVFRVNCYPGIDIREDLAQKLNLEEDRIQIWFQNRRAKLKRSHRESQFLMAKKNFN

## AGCCCGTG
[1]
  binding signal: 7.01 upbm affinity estimate (log intensity, higher = more binding, comparable within an allelic series)
[2]
  binding signal: 7.09 upbm affinity estimate (log intensity, higher = more binding, comparable within an allelic series)
[3]
  binding signal: 7.28 upbm affinity estimate (log intensity, higher = more binding, comparable within an allelic series)

## CTGAGCCC
[1]
  binding signal: 7.3 upbm affinity estimate (log intensity, higher = more binding, comparable within an allelic series)
[2]
  binding signal: 7.49 upbm affinity estimate (log intensity, higher = more binding, comparable within an allelic series)
[3]
  binding signal: 7.38 upbm affinity estimate (log intensity, higher = more binding, comparable within an allelic series)

## CCAATCTA
[1]
  binding signal: 9.3 upbm affinity estimate (log intensity, higher = more binding, comparable within an allelic series)
[2]
  binding signal: 8.82 upbm affinity estimate (log intensity, higher = more binding, comparable within an allelic series)
[3]
  binding signal: 9.11 upbm affinity estimate (log intensity, higher = more binding, comparable within an allelic series)

## CGGAGACC
[1]
  binding signal: 6.9 upbm affinity estimate (log intensity, higher = more binding, comparable within an allelic series)
[2]
  binding signal: 7.22 upbm affinity estimate (log intensity, higher = more binding, comparable within an allelic series)
[3]
  binding signal: 7.28 upbm affinity estimate (log intensity, higher = more binding, comparable within an allelic series)

## GCTCAGCC
[1]
  binding signal: 6.9 upbm affinity estimate (log intensity, higher = more binding, comparable within an allelic series)
[2]
  binding signal: 6.99 upbm affinity estimate (log intensity, higher = more binding, comparable within an allelic series)
[3]
  binding signal: 6.88 upbm affinity estimate (log intensity, higher = more binding, comparable within an allelic series)

## CTTATTAA
[4]
  binding signal: 7.74 upbm affinity estimate (log intensity, higher = more binding, comparable within an allelic series)

## AACACTTG
[5]
  binding signal: 10.8 upbm affinity estimate (log intensity, higher = more binding, comparable within an allelic series)

## ACGATCGA
[6]
  binding signal: 10.7 upbm affinity estimate (log intensity, higher = more binding, comparable within an allelic series)
[7]
  binding signal: 10.7 upbm affinity estimate (log intensity, higher = more binding, comparable within an allelic series)

## AAACACTT
[5]
  binding signal: 10.9 upbm affinity estimate (log intensity, higher = more binding, comparable within an allelic series)

## AGAAGAGG
[6]
  binding signal: 11.6 upbm affinity estimate (log intensity, higher = more binding, comparable within an allelic series)
[7]
  binding signal: 11.7 upbm affinity estimate (log intensity, higher = more binding, comparable within an allelic series)

## AATAAATT
[8]
  binding signal: 11.1 upbm affinity estimate (log intensity, higher = more binding, comparable within an allelic series)

## ACACTTAC
[5]
  binding signal: 10.6 upbm affinity estimate (log intensity, higher = more binding, comparable within an allelic series)
[6]
  binding signal: 12.5 upbm affinity estimate (log intensity, higher = more binding, comparable within an allelic series)

## AAATTATT
[4]
  binding signal: 7.73 upbm affinity estimate (log intensity, higher = more binding, comparable within an allelic series)

## CAAGTGTC
[5]
  binding signal: 10.6 upbm affinity estimate (log intensity, higher = more binding, comparable within an allelic series)

## GTTTACAA
[9]
  binding signal: 11.6 upbm affinity estimate (log intensity, higher = more binding, comparable within an allelic series)

## AAGTGTCT
[5]
  binding signal: 10.6 upbm affinity estimate (log intensity, higher = more binding, comparable within an allelic series)

## CGGGTTAG
[6]
  binding signal: 10.5 upbm affinity estimate (log intensity, higher = more binding, comparable within an allelic series)
[7]
  binding signal: 10.5 upbm affinity estimate (log intensity, higher = more binding, comparable within an allelic series)

## CGCTGCGA
[6]
  binding signal: 10.5 upbm affinity estimate (log intensity, higher = more binding, comparable within an allelic series)
[7]
  binding signal: 10.5 upbm affinity estimate (log intensity, higher = more binding, comparable within an allelic series)

## GACGGGAC
[6]
  binding signal: 10.5 upbm affinity estimate (log intensity, higher = more binding, comparable within an allelic series)
[7]
  binding signal: 10.5 upbm affinity estimate (log intensity, higher = more binding, comparable within an allelic series)

## CGGTGAGC
[6]
  binding signal: 10.6 upbm affinity estimate (log intensity, higher = more binding, comparable within an allelic series)
[7]
  binding signal: 10.7 upbm affinity estimate (log intensity, higher = more binding, comparable within an allelic series)

## AATTACAA
[10]
  binding signal: 12.9 upbm affinity estimate (log intensity, higher = more binding, comparable within an allelic series)

## CATATTAG
[11]
  binding signal: 10.9 upbm affinity estimate (log intensity, higher = more binding, comparable within an allelic series)

## ACGGTGTC
[6]
  binding signal: 10.6 upbm affinity estimate (log intensity, higher = more binding, comparable within an allelic series)
[7]
  binding signal: 10.6 upbm affinity estimate (log intensity, higher = more binding, comparable within an allelic series)

## ACCAACGC
[6]
  binding signal: 10.7 upbm affinity estimate (log intensity, higher = more binding, comparable within an allelic series)
[7]
  binding signal: 10.7 upbm affinity estimate (log intensity, higher = more binding, comparable within an allelic series)

## CGGGTCGA
[6]
  binding signal: 10.6 upbm affinity estimate (log intensity, higher = more binding, comparable within an allelic series)
[7]
  binding signal: 10.6 upbm affinity estimate (log intensity, higher = more binding, comparable within an allelic series)

## ATAAAAAA
[8]
  binding signal: 11.1 upbm affinity estimate (log intensity, higher = more binding, comparable within an allelic series)

## AAGAGTGG
[6]
  binding signal: 12.5 upbm affinity estimate (log intensity, higher = more binding, comparable within an allelic series)
[7]
  binding signal: 12.7 upbm affinity estimate (log intensity, higher = more binding, comparable within an allelic series)

## ATAAAATC
[8]
  binding signal: 11.1 upbm affinity estimate (log intensity, higher = more binding, comparable within an allelic series)

## ACCACGGC
[6]
  binding signal: 10.5 upbm affinity estimate (log intensity, higher = more binding, comparable within an allelic series)
[7]
  binding signal: 10.5 upbm affinity estimate (log intensity, higher = more binding, comparable within an allelic series)

## ACAAGTGT
[5]
  binding signal: 10.6 upbm affinity estimate (log intensity, higher = more binding, comparable within an allelic series)

## CGAAGTGC
[6]
  binding signal: 12.5 upbm affinity estimate (log intensity, higher = more binding, comparable within an allelic series)

## GGCACTCA
[6]
  binding signal: 12.5 upbm affinity estimate (log intensity, higher = more binding, comparable within an allelic series)
[7]
  binding signal: 12.6 upbm affinity estimate (log intensity, higher = more binding, comparable within an allelic series)

## AAGTGTTC
[5]
  binding signal: 10.8 upbm affinity estimate (log intensity, higher = more binding, comparable within an allelic series)

## ATTATTAG
[11]
  binding signal: 10.9 upbm affinity estimate (log intensity, higher = more binding, comparable within an allelic series)

## CTCTAGAG
[6]
  binding signal: 10.9 upbm affinity estimate (log intensity, higher = more binding, comparable within an allelic series)
[7]
  binding signal: 10.9 upbm affinity estimate (log intensity, higher = more binding, comparable within an allelic series)

## ACTCTGAT
[6]
  binding signal: 11.5 upbm affinity estimate (log intensity, higher = more binding, comparable within an allelic series)
[7]
  binding signal: 11.6 upbm affinity estimate (log intensity, higher = more binding, comparable within an allelic series)

## AGAAGTGG
[6]
  binding signal: 12.5 upbm affinity estimate (log intensity, higher = more binding, comparable within an allelic series)
[7]
  binding signal: 12.7 upbm affinity estimate (log intensity, higher = more binding, comparable within an allelic series)

## ATTAAAAA
[8]
  binding signal: 11 upbm affinity estimate (log intensity, higher = more binding, comparable within an allelic series)

## AGCCTGGA
[6]
  binding signal: 10.6 upbm affinity estimate (log intensity, higher = more binding, comparable within an allelic series)
[7]
  binding signal: 10.6 upbm affinity estimate (log intensity, higher = more binding, comparable within an allelic series)

## AAGTAGGT
[6]
  binding signal: 11.7 upbm affinity estimate (log intensity, higher = more binding, comparable within an allelic series)
[7]
  binding signal: 11.8 upbm affinity estimate (log intensity, higher = more binding, comparable within an allelic series)

## ACTTAAGG
[5]
  binding signal: 10.6 upbm affinity estimate (log intensity, higher = more binding, comparable within an allelic series)

## CTGCCGCA
[6]
  binding signal: 10.7 upbm affinity estimate (log intensity, higher = more binding, comparable within an allelic series)
[7]
  binding signal: 10.6 upbm affinity estimate (log intensity, higher = more binding, comparable within an allelic series)
